Experimental data: PubChem BioAssay AID686964 (The Scripps Research Institute Molecular Screening Center, 2013)
Among all 370,000 compounds or so, about 1,100 (0.3%) were called active. No stated cut-off is given here; in the data, active means inhibition above about 13%; inactive means the rest. Many of the other results were omitted from the sample, so actives are more common in it than they were.

molecular target: Methyl-CpG-binding domain protein 2 (Homo sapiens) (UniProt Q9UBB5); test: inhibitors of MBD2 binding to methylated DNA, primary screen, biochemical, TR-FRET, DNA-binding domain, human (AID 686964); conditions: MBD2 binding to methylated oligonucleotide, at 4.4 µM, hits give high values
Sequence (Q9UBB5 whole entry, looked up, the tested form may be a part): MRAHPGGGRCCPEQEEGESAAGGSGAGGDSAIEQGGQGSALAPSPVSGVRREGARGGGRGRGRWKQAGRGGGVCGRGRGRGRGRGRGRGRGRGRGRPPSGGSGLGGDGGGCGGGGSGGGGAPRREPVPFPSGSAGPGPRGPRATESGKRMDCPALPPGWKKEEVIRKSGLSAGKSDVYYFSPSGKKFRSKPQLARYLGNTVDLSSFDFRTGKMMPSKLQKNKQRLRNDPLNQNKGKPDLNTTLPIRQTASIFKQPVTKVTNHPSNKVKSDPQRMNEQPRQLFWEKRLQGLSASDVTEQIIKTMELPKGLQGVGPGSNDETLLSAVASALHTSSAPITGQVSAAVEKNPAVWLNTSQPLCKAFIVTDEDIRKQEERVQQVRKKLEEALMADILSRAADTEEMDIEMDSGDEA

SMILES	inhibition
COc1nc(N(C)C)nc(N2CC(=O)N(CCNS(=O)(=O)c3ccc(C)cc3)C2=N)n1	15.6% (active)
Cc1cc(OCc2cc(C(=O)NCc3cc(C(C)C)no3)no2)cc(C)c1Cl	4.94% (inactive)
COc1ccc(CCNC(=O)CN(c2ccccc2)S(=O)(=O)c2ccccc2)cc1	2% (inactive)
COc1ccc(CNC(=O)c2c[nH]c3c(OC)cc(OC)cc3c2=O)cc1	23.4% (active)
Nc1ncnc2c1ncn2[C@@H]1O[C@H](C(=O)N[C@@H](CCc2ccccc2)C(=O)N2CCCN(Cc3cccs3)CC2)[C@@H](O)[C@H]1O	1.63% (inactive)
C[C@H]1[C@H](c2ccccc2)Oc2cc(Br)ccc2S(=O)(=O)N1Cc1cccc(F)c1	8.37% (inactive)
C[C@H](C(=O)N(C)c1ccccc1)[C@@H](O)c1ccc(Cl)cc1	-1.32% (inactive)
CCOc1ccc(N(CC(=O)NCCc2ccc(F)cc2)S(=O)(=O)c2ccccc2)cc1	4.6% (inactive)
O=C(CCCCCN1C(=O)C2C3C=CC(C3)C2C1=O)Nc1ccccc1 (stereo not given)	-6.87% (inactive)
CCOc1cc(-c2noc(CCC(=O)N3CCOCC3)n2)ccc1OC	-5.56% (inactive)
CCOc1cc(NC(=O)c2ccccc2C(=O)O)c(OCC)cc1NC(=O)c1ccccc1F	0.6% (inactive)
Cc1c(NS(=O)(=O)c2cccc(C(=O)Nc3ccc(SC(F)F)cc3)c2)c(=O)n(-c2ccccc2)n1C	7.59% (inactive)
COC(=O)[C@@H]1CC(O)CN1C(=O)C12CC3CC(CC(C3)C1)C2 (stereo not given in full)	2.14% (inactive)
O=C1NC(=O)C(c2ccc(Cl)cc2)N1 (stereo not given)	0.89% (inactive)
CCc1ccccc1NC(=O)CN(c1ccc(OC)cc1OC)S(=O)(=O)c1ccccc1[N+](=O)[O-]	2.54% (inactive)
CCCC(C(=O)OCCN(CC)CC)(c1ccccc1)c1ccccc1	0.72% (inactive)
COc1ccc2c(CC(=O)NNC(=O)c3ccccc3F)coc2c1	-1.98% (inactive)
CCCC[C@H](C(=O)N(CC)c1ccccc1)[C@@H](O)c1ccc2ccccc2c1	-3.72% (inactive)
CCOC(=O)C(=O)N(Cc1ccccc1)c1ccccc1C(=O)Nc1cc(OC)ccc1OC	1% (inactive)
O=C(NCc1cccs1)C1CCN(S(=O)(=O)c2ccccc2[N+](=O)[O-])CC1	0.44% (inactive)
C=C1c2c(Cl)ccc(O)c2C(O)=C2C(=O)[C@]3(O)C(O)=C(C(N)=O)C(=O)[C@@H](N(C)C)[C@@H]3[C@@H](O)C12 (stereo not given in full)	27.8% (active)
Cc1cccc(CN2CCN(C3CN(Cc4cn(Cc5ccccc5F)nn4)S(=O)(=O)C3)CC2)c1 (stereo not given)	5.03% (inactive)
CCC(C)n1[nH]c(=O)c2c(C)cc(C)nc21 (stereo not given)	-4.79% (inactive)
CCn1c(SCC(=O)Nc2ccc(Br)cc2)nc2sc3c(c2c1=O)CCN(C)C3	0.05% (inactive)
COC(=O)c1cccc(NS(C)(=O)=O)c1	-3.55% (inactive)
C[C@H](O)[C@@H]1C(=O)N2CCc3c([nH]c4c(-c5ccc6c(c5)OCO6)cccc34)[C@@H]2C[C@@H]1N(C)C(=O)c1ccco1	-2.04% (inactive)
COC(=O)C[C@H]1CC[C@H]2[C@H](COc3ccc(NC(=O)C4CC4)cc3C(=O)N2C)O1	-4.11% (inactive)
COC(=O)C[C@@H]1CC[C@@H]2[C@@H](COc3ccc(NC(=O)Nc4ccc(F)c(F)c4)cc3C(=O)N2C)O1	-6.09% (inactive)

SMILES	inhibition
O=C(O)CCn1c(O)c(C=C2N=c3ccccc3=N2)sc1=S	-4.63% (inactive)
CC(C)c1nc(CNC(=O)CC2C(=O)NCCN2Cc2ccoc2)cs1 (stereo not given)	-4.85% (inactive)
Cc1ccccc1NC(=O)CN1C(=O)N/C(=C\c2cccn2-c2cccc(C(=O)O)c2)C1=O	20.6% (active)
CCOC(=O)C1CCCN(C(=O)c2ccc(C)c(F)c2)CC1 (stereo not given)	-3.99% (inactive)
C=CCN1C(=O)[C@@H](CC(=O)N2CCN(C(=O)c3ccco3)CC2)[C@]2(C(=O)OC)CCCCC=C12	3.2% (inactive)
CCC(=O)OCCCN1C(=O)CCC12CCC(c1ccccc1)CC2 (stereo not given)	3.38% (inactive)
O=S1(=O)c2ccc(Br)cc2OC[C@H](Cc2ccccc2)N1Cc1cn(Cc2ccccc2)nn1	9.67% (inactive)
Cc1c(NS(=O)(=O)c2cc(C(=O)NCCc3ccc(F)cc3)cc(Cl)c2Cl)c(=O)n(-c2ccccc2)n1C	26.3% (active)
CCOC(=O)c1ccccc1NC(=O)COC(=O)CCC(=O)N1CCOCC1	3.48% (inactive)
CO/N=C(/CS(=O)(=O)c1ccc(Br)cc1)c1ccc(OC)cc1	14% (active)
CCCC1CCC2(CCCN2CCOC(=O)NCc2ccccc2)CC1 (stereo not given)	3.95% (inactive)
CNC(=O)C[C@H]1C(=O)N(c2ccc(OC)cc2)C[C@@H]1Cc1ccccc1	13.2% (active)
CC(C)CCN1CCC(C)(NC(=O)c2ccccc2)C1=O (stereo not given)	0.15% (inactive)
Cc1ccc(OCc2nnc(SC/C=C/c3ccccc3)n2Cc2ccco2)cc1	-3.87% (inactive)
O=C(OC12CCCN(C1)/C(=C/c1cccnc1)C2)C1CCCC1 (stereo not given)	-0.45% (inactive)
COc1cccc2c1C(=O)c1c(O)c3c(c(O)c1C2=O)CC(O)(C(C)=NNC(=O)c1ccc(Cl)c(Cl)c1)CC3OC1CC(N)C(O)C(C)O1 (stereo not given)	111% (active)
Cc1cc2c(nc1C)CCCN2C	-0.93% (inactive)
CN(CCc1ccccc1)C(=O)Cn1nc(-c2ccccc2)ccc1=O	-0.03% (inactive)
C=CS(=O)(=O)N(Cc1nnn(Cc2ccccc2)c1Br)[C@H](C(=O)OC)C(C)C	-4.08% (inactive)
CCOc1ccc(-n2c(SCC(=O)Nc3ccc(OC)cc3)nc3sc4c(c3c2=O)CCN(C)C4)cc1	23.5% (active)
Nc1ccn([C@@H]2O[C@H](C(=O)N[C@H]3CCCCNC3=O)[C@@H](O)[C@H]2O)c(=O)n1	-2.88% (inactive)
COC(=O)[C@]1(C#N)CC(=O)N(CC2CCCCC2)[C@@H]1c1ccccc1	-3.31% (inactive)
CC(=O)Nc1cccc(C(=O)OCN2C(=O)c3ccccc3C2=O)c1	6.26% (inactive)
COC(=O)c1ccc2nc(C3CCCCC3)c(Cc3cccc(F)c3)n2c1	19% (active)
CO/N=C/CC(=O)c1ccc(OC)cc1	-0.8% (inactive)
C=CCn1c(=S)[nH]c2scc(-c3ccco3)c2c1=O	21.2% (active)
COc1ccc(Cl)cc1NC(=O)COC(=O)c1ccc(Br)o1	-1.28% (inactive)
